Screening results (PubChem)
This is a sample that favours compounds with a hit; in the whole collection about 6% have one here.
D1 PAM = Potentiators of Human D1 Dopamine Receptor: qHTS. 0.036% of 360,000 active. potentiation, % at 10 µM. HEK293 TREx D1 cells, calcium flux, dopamine EC20 potentiation; in the data active means potentiation above about 30%
Target sequence (P21728 whole entry, looked up): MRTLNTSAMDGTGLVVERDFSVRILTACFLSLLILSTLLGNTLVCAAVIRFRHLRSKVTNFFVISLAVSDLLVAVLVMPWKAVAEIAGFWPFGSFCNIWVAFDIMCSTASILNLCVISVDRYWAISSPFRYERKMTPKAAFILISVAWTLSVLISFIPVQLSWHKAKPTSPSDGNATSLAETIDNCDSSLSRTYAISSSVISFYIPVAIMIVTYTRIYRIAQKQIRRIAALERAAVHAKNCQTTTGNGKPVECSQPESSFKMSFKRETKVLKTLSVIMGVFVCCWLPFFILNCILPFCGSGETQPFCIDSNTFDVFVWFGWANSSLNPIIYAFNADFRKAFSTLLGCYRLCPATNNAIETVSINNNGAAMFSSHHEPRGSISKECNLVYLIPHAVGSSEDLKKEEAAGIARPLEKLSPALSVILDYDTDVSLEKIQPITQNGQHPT
D3 ag = qHTS of D3 Dopamine Receptor Agonist: qHTS. D(3) dopamine receptor (Homo sapiens), P35462. D3R DiscoveRx beta-arrestin cells, luminescence, 90 min. max activation, %. 0.58% of 410,000 active; in the data active means max activation above about 30%
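Agonist mode: compounds and dopamine controls were applied to plated cells for 90 min at 37 degrees C after an overnight attachment at 1500 cells/well. Luminescent read-out followed 30 - 60 minutes at room temperature with DiscoveRx detection reagent.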
D1 antagonist = Antagonist of Human D 1 Dopamine Receptor: qHTS. D(1A) dopamine receptor (Homo sapiens), P21728. HEK293 TREx D1 cells, calcium flux, dopamine EC80; hits give low values. activity change, negative = inhibition, % at 10 µM. 3.2% of 360,000 active; in the data active means activity change below about -30%
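Using tetracycline-induced force-coupled D1 Hek293 cells and a calcium dye, signals were followed for 180 s after compound, then for 180 s after EC80 dopamine, to detect inhibitors.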
D3 antag = qHTS of D3 Dopamine Receptor Antagonist: qHTS; max response, negative = inhibition, %; D3R cells, DiscoveRx beta-arrestin luminescence, antagonist mode; hits give low values; D(3) dopamine receptor (Homo sapiens), P35462; AID 652054, 2013; 2.5% of 360,000 active; in the data active means max response below about -50%; inconclusive means no clear call, values can overlap the other calls
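Cells plated overnight at 1500 cells/well, then exposed to library compounds with dopamine controls for 90 minutes at 37 degrees C. DiscoveRx reagent added for 30–60 minutes at room temperature; luminescence read, quantitative HTS format.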
D1 agonist = Allosteric Agonists of the Human D1 Dopamine Receptor: qHTS | 1% of 360,000 active | activation, % at 2 µM | HEK293 T-REx D1 cells, calcium flux, agonist mode | AID 504660, 2011 | D(1A) dopamine receptor (Homo sapiens), P21728; in the data active means activation above about 30%
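Agonism was scored from calcium flux recorded over 180 s (1 read/s) after pintool compound addition, following a 10-cycle baseline. Cells were inducible force-coupled HEK293 TREx D1, plated overnight at 30 C and loaded with no-wash calcium dye.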
Large screens that a line does not name were inactive.

O=C(OCc1cnc(Cl)s1)c1ccccc1Cl	none
CCN(Cc1ccccc1)C(=O)c1[nH]c2ccc(OC)cc2c1C	none
CCCCOc1ccc(CNC(=O)c2ccc(NC(=O)N3CCSc4ncccc43)cc2)cc1	none (no result: D3 antag)
COC(=O)c1ccc(CSc2nc3c(cnn3-c3ccc(F)cc3)c(=O)[nH]2)o1	D3 ag 31.8
CN1CCN(c2ccc(NC(=O)CN3CCOCC3)cc2F)CC1	none
CCOc1cccc(-c2c(C(=O)N/N=C/c3ccc(Br)cc3)nnn2-c2nonc2N)c1	none
CN1CCN(c2ncnc3c2cnn3-c2ccc(Cl)cc2)CC1	D1 antagonist -53.6
Oc1ccccc1N=Cc1c(O)ccc2ccccc12	D1 agonist 101
COc1ccc(C2=NNC(c3cccnc3)=Nc3ccccc32)cc1	none
O=C(NCCN1CCN(c2ccccc2)CC1)C1CCN(S(=O)(=O)c2cccc3nsnc23)CC1	D3 ag 94
Nc1nonc1-n1nnc(C(=O)N/N=C/c2ccoc2)c1CSc1ccccc1	none
N#Cc1c(-n2ncnc2-c2ccc(F)cc2)sc2c1CCCCC2	none (no result: D3 antag)
O=C(CN1CCN(S(=O)(=O)c2ccccc2[N+](=O)[O-])CC1)Nc1ccc(N2CCOCC2)cc1	D1 antagonist -46
COc1ccc(C=CC(=O)c2ccc(OCc3ccccc3)c(OC)c2)cc1OC	none (no result: D1 PAM, D1 antagonist, D1 agonist)
COc1cccc(C2CC(=O)Nc3c2c(=O)nc2c(C)cccn32)c1OC (centres undefined)	none (no result: D3 antag)
COc1ccccc1N1CCN(CCCNC(=O)c2nnc(Cc3c(F)cccc3Cl)o2)CC1	D1 antagonist -36 (no result: D3 antag)
CCn1c(=O)cc(SCC(=O)NCc2cccnc2)c2ccccc21	D1 antagonist -40
Cc1ccc(S(=O)(=O)N2CCCCC2)cc1NC(=O)CSc1nnc(C2CC2)n1C	D3 antag -71.4 (no result: D1 PAM, D1 antagonist, D1 agonist)
COc1cc2nc(CN3CCN(S(=O)(=O)c4c(F)cccc4F)CC3)[nH]c(=O)c2cc1OC	D1 antagonist -32.4 (no result: D1 PAM)
CC(=O)n1c2ccccc2c2c1c1ccccc1n2C	D3 antag -56.2
Cc1cccc(NC(=O)CSc2cn(CC(=O)N3CCCCCC3)c3ccccc23)c1	none (no result: D3 antag)
O=C(COC(=O)[C@@H]1CC(O)CN1S(=O)(=O)c1ccccc1[N+](=O)[O-])Nc1ccc2ccccc2c1 (some centres undefined)	D1 antagonist -32.2
O=[N+]([O-])c1ccc2nc(-[n+]3c(-c4ccccc4)cc(-c4ccccc4)cc3-c3ccccc3)[nH]c2c1	none
CCOC(=O)c1c(C)sc(-c2c(-c3cccc(Cl)c3)[nH]c3c2c(=O)n(C)c(=O)n3C)c1O	D1 agonist 315.4 (no result: D3 antag)
Cn1c2c(c(=O)n(C)c1=O)C(c1ccccc1OC(F)F)C1=C(CCCC1=O)N2 (centres undefined)	D1 antagonist -36
Cn1c(=O)n(C)c2cc(N3CCCCC3)c(NC(=O)c3ccc(Cl)cc3)cc21	none (no result: D3 antag)
CCc1ccc2[nH]c(=O)c(CN(Cc3ccc4c(c3)OCO4)Cc3nnnn3C3CCCC3)cc2c1	D3 ag 35
CSCCC(NS(=O)(=O)c1cccs1)C(=O)Nc1ccc(C)c(Cl)c1 (centres undefined)	D1 antagonist -38.8 (no result: D3 antag)
S=C(N/N=C/c1ccc(Cl)cc1)N1CCOCC1	D1 antagonist -37
OC(COCc1cccs1)CN1CCN(c2ccccc2Cl)CC1 (centres undefined)	D3 antag -69
Cc1cccc(Cn2c(=O)n(CC3CCC(C(=O)N4CCOCC4)CC3)c(=O)c3sccc32)c1 (centres undefined)	none (no result: D3 antag)
COc1cccc(NC(=O)CSc2nc(=O)n(Cc3ccncc3)c3c2CCCC3)c1	D1 PAM 37
CCO[C@H]1OC(C(=O)N2CCCCCCC2)=C[C@@H](c2ccccc2)[C@@H]1CCCO	none
CC(Oc1ccc(Cl)cc1Cl)C(=O)NNC(=O)C(=O)N1CCCCC1 (centres undefined)	D1 antagonist -85.7
Cc1ccc(C)c(CNC(=O)c2ccc3c(c2)nc2n3CCCCC2)c1	none (no result: D3 antag)
CC(=O)CC1(O)C(=O)N(Cc2ccccc2)c2ccccc21 (centres undefined)	D1 antagonist -85
CSc1nncc(/C(C)=N\Nc2cccc(C)c2)n1	none
O=S(=O)(c1ccc2c(c1)OCCO2)N1CCN(S(=O)(=O)c2cccc[n+]2[O-])CC1	none (no result: D3 ag, D3 antag)
CCc1cnc2c(c1SCC(=O)c1ccc(Cl)cc1)c(=O)n(C)c(=O)n2C	none (no result: D1 antagonist, D3 antag)
COc1ccc(C(=O)N2CC3(C)CC2CC(C)(C)C3)cc1 (centres undefined)	D1 antagonist -31.5
CCOc1ccc(-c2nn3c(-c4ccc(F)cc4)nnc3s2)cc1	D3 antag -64.4 (no result: D1 PAM, D1 antagonist, D1 agonist)
CCN1C(=O)[C@H]2[C@@H](c3ccc(C)cc3)N3C(=O)N(c4ccc(OC)cc4)C(=O)[C@@]3(CC)[C@H]2C1=O	D3 ag 46
CCOC(=O)c1cc(S(=O)(=O)N2CCN(c3ccc(C(C)=O)cc3)CC2)[nH]n1	none (no result: D3 antag)
CC(C)CN1CCC(=O)N([C@H](CSc2ccc(Br)cc2)Cc2ccccc2)CC1	D1 antagonist -50, D3 antag -67
O=C(NCc1ccccc1CN1CCCC1)c1cccc(N2CCCC2=O)c1	D1 antagonist -37 (no result: D1 PAM)
O=C(NCc1ccc(-c2csnn2)cc1)c1cc(Cl)cc(Cl)c1	none
C=CCc1c(C)nc2nc(SCC(=O)Nc3ccc(OCC)cc3)nn2c1C	none (no result: D3 antag)
COc1ccc(-c2noc(CCC(=O)NCCCN3CCN(c4ccccc4F)CC3)n2)cc1	D1 antagonist -56, D3 antag -95, D1 agonist 31
CC(CN1CCNCC1)(NS(=O)(=O)c1ccccc1)c1ccccc1 (centres undefined)	D1 antagonist -34.6, D3 antag -71.4
C#Cc1ccc([C@@H]2C=C(C(=O)OCC=C)O[C@H](OCC)[C@H]2CCCO)cc1	none
O=C(C(=O)N1CCN(C(=O)c2ccco2)CC1)c1ccccc1	none (no result: D1 PAM, D1 antagonist, D1 agonist)
CCOCCCNC(=O)c1ccc(N2CCOCC2)c(NS(=O)(=O)c2ccc(OC)cc2)c1	none
COc1ccc(CCNC(=O)CSc2nc3ccccc3nc2Cc2ccc(C)cc2)cc1OC	none (no result: D3 antag)
C=CCn1c(SCC(=O)c2cc(C)n(C(C)COC)c2C)nc2sc(C)c(C)c2c1=O (centres undefined)	D3 ag 60
COc1cccc(C2=NOC(C(=O)Nc3cc(C)nn3-c3ccccc3)C2)c1OC (centres undefined)	none
Cc1nnsc1C(=O)N/N=C/c1ccc2ccccc2c1O	D1 agonist 138.4
N#C/C(=C(O)\C=C\c1ccccc1)c1nc2ccccc2[nH]1	D1 antagonist -31
O=C(NCCc1ccccc1Cl)c1ccc2c(c1)nc1n2CCCCC1	none (no result: D3 antag)
